WRN helicase inh-1 – blocks human WRN helicase; WRN helicase unwinding, fluorescent forked duplex, kinetic; AID 651768; 0.46% of 360,000 active; Potency, µM (top dose mostly 114 µM), inactives show at the top dose activity change, negative = inhibition, hits mostly inhibitors; further: on the % scale 0 is the no-effect control and ±100 the full control effect; nearly all actives have a fitted effect of over 55% in size
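Kinetic fluorescence helicase assay: unwinding of a quenched forked DNA duplex (100 nM final) with 2 mM ATP final raises red fluorescence (525/598 nm). Compounds sat 15 min at room temperature with 20 nM WRN beforehand.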
Pol beta inh – inhibitors of human DNA polymerase beta | Potency, µM (highest dose often 114 µM), for the others: at the highest dose activity change, negative = inhibition, most hits filed as inhibitors | 1.3% of 340,000 active | AID 485314 | P06746 | Pol beta primer extension/strand displacement, fluorescence kinetic; further: on the % scale 0 is the no-effect control and ±100 the full control effect
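Kinetic readout of DNA synthesis with strand displacement by Pol beta. Compound and 10 nM enzyme sit 15 min at room temperature; 50 nM substrate starts the reaction, read immediately and at 10 min.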
Pol kappa inh-1 – DNA polymerase kappa (human) inhibition | 0.53% of 400,000 active | Q9UBT6 | purified Pol kappa, fluorescent DNA synthesis assay, 10 min | Potency, µM (top dose mostly 107 µM), inactives show at the highest dose activity, negative = inhibition, hits mostly inhibitors; further: on the % scale 0 is the no-effect control and ±100 the full control effect
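Inhibition of 10 nM Pol kappa is measured by a fluorescent read-out at 0 and 10 min following addition of 50 nM substrate (final), with a 15-min room-temperature compound preincubation.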
POLI inh – inhibitors of human DNA polymerase iota. Q9UNA4. Pol iota fluorescent replication assay, 10 min. Potency, µM (highest dose often 115 µM), inactives show at the highest dose activity, negative = inhibition, most hits filed as inhibitors. 1% of 390,000 active. AID 588590
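Pol iota at 10 nM preincubated 15 min with compounds at room temperature; reaction started with fluorescent substrate, 50 nM final. Fluorescence read kinetically at 0 and 10 min; buffer-only wells as negative control.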
Pol eta inh-1 – DNA polymerase eta (human) inhibition. recombinant Pol eta, fluorescent DNA replication assay. Potency, µM (doses to about 114 µM), for the others: at the top dose activity change, negative = inhibition, most hits filed as inhibitors. 1.2% of 390,000 active. AID 588591; further: on the % scale 0 is the no-effect control and ±100 the full control effect
Target sequence (Q9Y253 whole entry, looked up): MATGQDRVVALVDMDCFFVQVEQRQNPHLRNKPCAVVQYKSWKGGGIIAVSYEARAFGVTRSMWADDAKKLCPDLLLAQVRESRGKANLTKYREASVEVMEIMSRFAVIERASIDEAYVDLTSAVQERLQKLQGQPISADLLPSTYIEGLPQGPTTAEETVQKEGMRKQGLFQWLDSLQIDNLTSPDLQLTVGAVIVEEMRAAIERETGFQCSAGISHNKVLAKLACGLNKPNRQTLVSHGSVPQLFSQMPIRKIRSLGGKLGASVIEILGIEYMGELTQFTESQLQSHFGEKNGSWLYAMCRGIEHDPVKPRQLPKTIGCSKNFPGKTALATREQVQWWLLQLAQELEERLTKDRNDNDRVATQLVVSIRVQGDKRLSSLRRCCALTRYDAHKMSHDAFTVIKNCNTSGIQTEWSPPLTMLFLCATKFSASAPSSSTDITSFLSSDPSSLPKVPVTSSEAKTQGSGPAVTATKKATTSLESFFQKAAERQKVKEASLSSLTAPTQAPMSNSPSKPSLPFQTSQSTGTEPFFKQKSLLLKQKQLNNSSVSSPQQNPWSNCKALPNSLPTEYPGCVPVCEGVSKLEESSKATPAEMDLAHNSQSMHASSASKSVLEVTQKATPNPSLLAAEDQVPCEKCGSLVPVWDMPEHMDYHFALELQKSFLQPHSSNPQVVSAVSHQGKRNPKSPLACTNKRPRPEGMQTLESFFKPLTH
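Fluorescent replication assay: 50 nM final substrate added after a 15 min room-temperature compound preincubation with 10 nM enzyme. Signal taken at 0 min and again at 10 min.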
TbPGK inh – blocks T. brucei phosphoglycerate kinase | shares compounds with Pol kappa inh-1 | 79% of 500 active | Potency, µM (titrated, usually from 57.5 µM), inactives show at the highest dose activity change, negative = inhibition, usual class: inhibitors | TbPGK coupled GAPDH assay, Kinase-Glo luminescence; further: on the % scale 0 is the no-effect control and ±100 the full control effect; nearly all actives have a fitted effect of over 65% in size
POLI cherry-pick – Inhibitors of human DNA polymerase iota, confirmation. shares compounds with Pol kappa inh-1. AID 720496. Potency, µM, actives largely listed as inhibitors. 77% of 1,500 active. Pol iota primer extension, TAMRA/BHQ fluorescence
Pol kappa inh-2 – confirmation of human DNA polymerase kappa inhibitors; Potency, µM, usual class: inhibitors; shares compounds with Pol eta inh-1; purified Pol-kappa, fluorescent strand-displacement substrate; AID 720501; 76% of 920 active
Pol eta inh-2 – Pol eta (human) inhibition, cherry-pick confirmation; shares compounds with Pol eta inh-1; Pol eta primer extension, TAMRA/BHQ fluorescence, 10 min; Potency, µM, actives largely listed as inhibitors; 64% of 2,600 active; AID 720502
WRN helicase inh-2 – WRN helicase inhibition, cherry-pick retest. shares compounds with WRN helicase inh-1. WRN helicase DNA unwinding, fluorescence kinetic. Potency, µM (series often up to 57.1 µM), for inactives: top-dose activity, negative = inhibition, hits mostly inhibitors. 63% of 610 active; further: nearly all actives have a fitted effect of over 65% in size
TO displacement – DNA binding via thiazole orange displacement; 10% of 610 active; thiazole orange DNA binding displacement, fluorescence; Potency, µM (top dose mostly 57.1 µM), without a hit: at the highest dose activity change, negative = inhibition, most hits filed as inhibitors; AID 720499; shares compounds with WRN helicase inh-1;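 further: drop in dye fluorescence marks compound binding to DNA; on the % scale 0 is the no-effect control and ±100 the full control effect; nearly all actives have a fitted effect of over 60% in size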
BLM helicase inh – BLM helicase inhibition, WRN selectivity check | Potency, µM (highest dose often 57.1 µM), for the others: top-dose activity change, negative = inhibition, usual class: inhibitors | shares compounds with WRN helicase inh-1 | Recombinant BLM helicase DNA unwinding, red fluorescence | 60% of 610 active; further: nearly all actives have a fitted effect of over 60% in size
The depositor's hits bear a star; ? = inconclusive; . = no result shown; [ ] = dose if it differs, or a comment. An excerpt weighted towards active compounds, which were near 2.3% of everything screened. The call rests on the fitted dose curve; in most records, active means well fitted curve in the direction sought with a large enough effect; inconclusive means small, poorly fitted or top-dose-only effect, or another doubt; inactive means no such curve, though single readings can be large; an effect the other way counts as inactive or inconclusive. Potency means the concentration at half of the fitted maximal effect.

SMILES	WRN helicase inh-1	Pol beta inh	Pol kappa inh-1	POLI inh	Pol eta inh-1	POLI cherry-pick	Pol eta inh-2	WRN helicase inh-2	TO displacement	BLM helicase inh	others
O=C(Nc1ccc2oc(=O)ccc2c1)c1ccc(-c2cccc([N+](=O)[O-])c2)o1	10µM*	2.82µM*	-8.7%	47.2%	31.6µM*	21.2*	.	?	?	1.52µM*
O=C(O)C1NCc2[nH]cnc2C1c1ccccc1 (centres undefined)	.	.	.	.	.	59.7*	?	-27.0%	-2.7%	?
CCCCC1=CC2=CC(=O)C(C)(OC(=O)CC)C(=O)C2=CN1Cc1ccc(OC)cc1 (centres undefined)	2.1%	-8.2%	-17.6%	-0.1%	10.3%	.	.	.	.	.
NC(=O)C1CCN(S(=O)(=O)c2ccc(N3CCCCS3(=O)=O)cc2)CC1	.	-7.1%	-5.4%[60.1 µM]	7.8%	-12.7%	.	.	.	.	.
N=C1/C(=C\c2ccc(Br)o2)C(=O)N=C2SC(CC(=O)N3CCOCC3)=NN12	35.5µM*	28.2µM*	?	15.8µM*	17.8µM*	?	23.9*	?	-10.3%	?
O=C1CCCC2=C1C(c1ccco1)Nc1ccc3ccccc3c12 (centres undefined)	17.8µM*	6.31µM*	28.2µM*	6.31µM*	2µM*	7.52*	19*	15.2µM*	-27.7%	3.04µM*	TbPGK inh=14.6µM*
CC1=NN(c2cccc(C(=O)O)c2)C(=O)/C1=C\C=C\c1ccco1	4.74µM*	0.562µM*	7.08µM*	1.26µM*	-98.5%	2.38*	1.51*	1.52µM*	-20.7%	0.961µM*	TbPGK inh=2.91µM*
Cc1ccc(NC(=O)N2CCC(CN3CCCCCC3)CC2)c(Cl)c1	.	3.4%	-5.1%	15.6%	-6.1%	.	.	.	.	.
C=CC(C)(C)c1c(O)c(CC=C(C)C)c(O)c2c(=O)c3ccc(O)c(O)c3oc12	-11.8%	.	-17.4%	-13.9%	-5.3%	.	.	.	.	.
CC(=O)C1=C(c2ccccc2)NC(=S)NC1c1cc(Cl)c(OC(C)C)c(Cl)c1 (centres undefined)	-5.1%	0.8%	-14.5%	6.1%	-27.5%	.	.	.	.	.
COc1cccc2c1C(=O)c1c(O)c3c(c(O)c1C2=O)CC(O)(C(C)=O)CC3OC1CC(O)C(O)C(C)O1 (centres undefined)	2.99µM*	.	?	44.7µM*	25.1µM*	23.8*	33.8*	21.5µM*	296.5%	21.5µM*	Pol kappa inh-2=75.2*
COc1ccccc1-c1nnc(SC/C(O)=C(\C#N)c2nc3ccccc3[nH]2)n1C1CCCCC1	-22.8%	-26.4%	-6.0%	9.6%	?	.	.	.	.	.
CC1(C)CCCN(C(=O)c2coc(=O)c(Br)c2)C1	17.8µM*	0.447µM*	14.1µM*	10µM*	0.891µM*	.	.	1.92µM*	?	0.482µM*	TbPGK inh=0.819µM*
